In publication PMC5540273 (PLoS ONE, 2017):
Read-outs that look alike come from different tables or passages of the source.

How the values were obtained:
GRK2 = system: T1, GRK2; conditions: concentration: 1 μM, replicates: in singlicate; n = 1
T1 construct: gene ADRBK1

GRK3 = system: T2, GRK3; conditions: concentration: 1 μM, replicates: in singlicate; n = 1
T2 construct: gene ADRBK2

GRK4 = conditions: concentration: 1 μM, replicates: in singlicate; n = 1
GRK7 = conditions: concentration: 1 μM, replicates: in singlicate; n = 1
GSK3A = conditions: concentration: 1 μM, replicates: in singlicate; n = 1
GSK3B = conditions: n = 1
HASPIN = system: T3, HASPIN; conditions: concentration: 1 μM, replicates: in singlicate; n = 1
T3 construct: gene GSG2

HCK = conditions: concentration: 1 μM, replicates: in singlicate; n = 1
HIPK1 = conditions: concentration: 1 μM, replicates: in singlicate; n = 1
HIPK2 = conditions: concentration: 1 μM, replicates: in singlicate; n = 1
[1] = concentration: 1 μM, replicates: in singlicate
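Also: KINOMEscan kinase panel screen.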

O=C(Nc1n[nH]c2nc(-c3ccccc3)c(Br)cc12)C1CC1 [SB-708998]
%Inh (GRK2): 12%
%Inh (GRK3): 0%
%Inh (GRK4): 14%
%Inh (GRK7): 0%
%Inh (GSK3A): 90.3%
%Inh (GSK3B; 1 µM): 15%
%Inh (HASPIN): 0%
%Inh (HCK): 0%
%Inh (HIPK1): 0%
%Inh (HIPK2): 0%

COc1ccc(-c2coc3ccc(-c4nnc(SCc5cccc(C#N)c5)o4)cc23)cc1
%Inh (GRK2): 0%
%Inh (GRK3): 0%
%Inh (GRK4): 0%
%Inh (GRK7): 27%
%Inh (GSK3A): 96.1%
%Inh (GSK3B; [1]): 45%
%Inh (HASPIN): 0%
%Inh (HCK): 20%
%Inh (HIPK1): 32%
%Inh (HIPK2): 24%

COc1cccc(C2=C(Nc3cccc(C(=O)O)c3)C(=O)NC2=O)c1 [SB-390770]
%Inh (GRK2): 0%
%Inh (GRK3): 22%
%Inh (GRK4): 0%
%Inh (GRK7): 0%
%Inh (GSK3A): 51%
%Inh (GSK3B; 1 µM): 31%
%Inh (HASPIN): 10%
%Inh (HCK): 0%
%Inh (HIPK1): 0%
%Inh (HIPK2): 0%

CCC(=O)c1c(-c2ccccc2)c2cc(Cl)ccc2c(=O)n1Cc1cc(S(C)(=O)=O)n(CC(N)=O)n1
%Inh (GRK2): 0%
%Inh (GRK3): 0%
%Inh (GRK4): 0%
%Inh (GRK7): 0%
%Inh (GSK3A): 6%
%Inh (GSK3B; [1]): 0%
%Inh (HASPIN): 0%
%Inh (HCK): 24%
%Inh (HIPK1): 29%
%Inh (HIPK2): 0%
